# PubChem BioAssay (Tox21)
# Records with an inconclusive call do not appear. Where a call stands in place of a potency, no number is given. A number with no mark means an inactive call. Active and inactive are the calls of the source. Calls follow the shape of the dose curve; as a rule, active = well fitted cell-killing curve with a large enough effect in the repeat runs; inconclusive = weak or mixed curves, or effect the other way; inactive = flat fitted curve, though single readings scatter.
# Assay: qHTS assay to identify small molecule agonists of the androgen receptor (AR) signaling pathway in the presence of an antagonist - cell viability counter screen (AID 1259379); also: nearly all actives have a fitted effect of over 25% in size
# Conditions: MDA-kb2 viability, CellTiter-Fluor, 16 h; series mostly up to 92.4 µM
# Excerpt: National Center for Advancing Translational Sciences [NCATS]
# NIH Chemical Genomics Center [NCGC]
# U.S. Environmental Protection Agency [EPA]
# National Institutes of Environmental Health Sciences [NIEHS]
# National Toxicology Program [NTP]
# U.S. Food and Drug Administration [FDA]
# Androgen receptor (AR) is an important member of nuclear receptor family. Its signaling plays a critical role in AR-dependent prostate cancer and other androgen related diseases. Considerable attention has been given in the past decades to develop methods to study and screen for the environmental chemicals that have the potential to interfere with metabolic homeostasis, reproduction, developmental and behavioral functions. Therefore AR binding assay for screening against androgen agonists and antagonists can be used to identify potential endocrine disruptors.
# MDA-kb2 cells (from ATCC, deposited by Wilson et al.) are human breast carcinoma cells that were stably transfected with a luciferase reporter gene under control of the MMTV promoter that contains response elements for both androgen receptor (AR) and glucocorticoid receptor (GR). This particular screening for measuring luciferase reporter gene activity using MDA-kb2 cells against Tox21 10K library compounds is a confirmation study on agonist mode screening in the presence of AR-antagonist compound (Nilutamide) at 3.0uM final concentration. The cytotoxicity of the compounds was tested in parallel by measuring the cell viability using CellTiter-Fluor assay system (Promega, Madison, WI) in the same wells.
# Tox21 Assay Protocol Summary:
# MDA-kb2 cells (cells cultured without CO2) were dispensed at 3,000 cells/well in 4uL of culture medium into white wall/solid-bottom 1536-well plates (Corning Life Sciences, Corning, NY) using a Multidrop Combi (Thermo Fisher Scientific Inc., Waltham, MA) dispenser. The assay plates were incubated at 37C and 0% CO2 for 5hr. One uL of 3.0uM (final concentration) Nilutamide or assay buffer was added using two separate tips of Flying Reagent Dispenser (FRD, Aurora Discovery, San Diego, CA). Then 23nL of compounds dissolved in DMSO at 15 concentrations and positive controls were transferred to the assay plates using a Pintool station (Wako, San Diego, CA). The assay plates were incubated at 37C and 0% CO2 for 16 hr. After 15hr incubation at 37C, 1uL/well CellTiter-Fluor reagent (Promega Corporation) was added to each well of the assay plates using FRD. After 1hr incubation at 37C and 0% CO2, the fluorescence signal was measured using a ViewLux plate reader (PerkinElmer, Shelton, CT).
# Potency is read from the fitted curve at half-maximal effect.
SMILES,Potency,"activity change, negative = cytotoxicity"
CCCCCCCCCCCCCCCCOP(=O)([O-])OCC[N+](C)(C)C,inactive,–
CC1=C2[C@H](/C=C(\C)C(=O)O)CC[C@@H](C)[C@H]2CC1,inactive,–
O=C(O)CN(CCN(CC(=O)O)CC(=O)O)CCN(CC(=O)O)CC(=O)O,–,-0.118% [at 19 µM]
Cc1cccc(C)c1NC(=O)CN1CCCCCC1,inactive,–
NC(Cc1ccc(F)cc1)C(=O)O (stereo not given),–,-0.068% [at 8.39 µM]
O=[N+]([O-])c1nccn1CO[C@@H](CO)[C@H](O)CO,inactive,–
CCOc1ccccc1N,54.1 µM (active),–
CCCCC(CC)COC(=O)COc1cc(Cl)c(Cl)cc1Cl (stereo not given),inactive,–
C=CCCCCCCCCO,inactive,–
O=S(=O)(O)C(F)(F)F,inactive,–
CC(C)NCC(O)COc1ccc(CCOCC2CC2)cc1 (stereo not given),inactive,–
Nc1ccc(Oc2ccc(N)c(N)c2)cc1,inactive,–
CC(C)=CCC[C@](C)(O)[C@@H]1CC=C(C)CC1,inactive,–
COC(=O)/C=C(/C)N,inactive,–
CCCCCCCOC(=O)CCC,inactive,–
CC1=C(O)C(=O)OC1C (stereo not given),inactive,–
O=C1CCCc2ccccc21,inactive,–
COC(=O)C(C)O (stereo not given),inactive,–
COc1ccc(S(=O)(=O)Nc2nnc(CC(C)C)s2)cc1,inactive,–
CCc1nnc(NS(=O)(=O)c2ccc(N)cc2)s1,inactive,–

SMILES,Potency,"activity change, negative = cytotoxicity"
COC(=O)N[C@H](C(=O)N[C@@H](Cc1ccccc1)[C@@H](O)CN(Cc1ccc(-c2ccccn2)cc1)NC(=O)[C@@H](NC(=O)OC)C(C)(C)C)C(C)(C)C,inactive,–
CCOc1ccc(NS(=O)(=O)c2ccc(N)cc2)nn1,inactive,–
CC(C)(CO)[C@@H](O)C(=O)NCCC(=O)O,inactive,–
Nc1ccc2ccccc2c1S(=O)(=O)O,inactive,–
CCCNC(C)(C)COC(=O)c1ccccc1,inactive,–
COc1ccc2nc(NC(=O)Nc3ccccc3)sc2c1,inactive,–
Cc1ccsc1C(=CCCN1CCC[C@@H](C(=O)O)C1)c1sccc1C,inactive,–
C=CC1CO1 (stereo not given),inactive,–
CCN(CC)CCOc1ccc(Cc2ccccc2)cc1,inactive,–
CC(C)C1=CC2=CC[C@@H]3[C@](C)(CCC[C@@]3(C)C(=O)O)[C@H]2CC1,inactive,–
OCCN1CCN(CCO)CC1,inactive,–
O=Cc1ccc(F)c(Br)c1,inactive,–
CN1CCN(c2c(F)cc3c(=O)c(C(=O)O)cn4c3c2SCC4)CC1,inactive,–
Cc1c(C(=O)NCCO)[n+](=O)c2ccccc2n1[O-],inactive,–
Oc1ccccc1C=NCc1ccccc1,inactive,–
NS(=O)(=O)c1cc(-c2nn[nH]n2)c(NCc2cccs2)cc1Cl,inactive,–
O=C1CCC(C2CCCCC2)CC1,inactive,–
N#CSCC(=O)O,inactive,–
CCCCCCCCCCCCOCCOS(=O)(=O)O,inactive,–
CCCCCCn1c(=O)c2c(ncn2C)n(C)c1=O,inactive,–
